Experimental data reported in the supplement of paper PMC11219838.
Values without a mark were called inactive.

test system: Caenorhabditis elegans L1 (N2); assay: survival and reproduction score of C. elegans L1 (0: 0-10 living worms, 1: 11-20, 2: 21-50, 3: >50, 4: overgrown) (score 0-4); higher = more worms, less nematicidal, active = 1 or less; extreme values may be limits of the assay; details: 60 µM; 6 days; temperature: 20 °C
Outline: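 In liquid NGM with E. coli HB101, approximately 20 synchronized C. elegans N2 L1s per 96-well well were exposed to compound at 60 µM final (0.6% v/v DMSO) for 6 days at 20 °C with shaking at 200 rpm in sealed plates. Survival and reproduction were judged under a dissection microscope as an ordinal rating of living worms per well. Ratings went from 0 (0–10 worms) to 4 (overgrown, starved) and were averaged over two biological replicates.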

SMILES | survival and reproduction score
Cc1ccccc1-c1noc(-c2ccc(F)cc2)n1 | 4
CC(Sc1nnc(-c2ccco2)o1)C(=O)NC(c1ccccc1)c1ccccc1 (centres undefined) | 4
Cc1ccc(-c2nc(-c3cccnc3)no2)c(C)c1 | 0 (active)
CCOc1ccccc1-c1nc(-c2ccc(NC(=O)Cc3ccccc3OC)cc2)no1 | 4
COc1ccccc1-c1nc(-c2ccccc2)no1 | 4
COc1cccc(-c2noc(COc3ccccc3Cl)n2)c1 | 4
N#Cc1ccccc1CSc1nnc(-c2ccco2)o1 | 4
COc1ccccc1-c1noc(-c2ccccc2)n1 | 4
COc1cccc(-c2nc(-c3ccc(C)cc3)no2)c1 | 0 (active)
CCOc1nc(-c2ccccc2)ccc1-c1noc(CC)n1 | 4
Fc1ccc(-c2noc(COc3ccccc3Cl)n2)cc1 | 4
c1cncc(-c2noc(-c3cccc4ccccc34)n2)c1 | 4
CC(C)(C)c1ccc(-c2nnc(SCc3cccc(C#N)c3)o2)cc1 | 3.5
Cc1cccc(-c2noc(COc3ccc(C)cc3C)n2)c1 | 4
Fc1ccc(-c2nc(-c3cccc(C(F)(F)F)c3)no2)cc1 | 4
Cc1ccc(NC(=O)CSc2nnc(-c3ccc(C(C)(C)C)cc3)o2)c(C)c1 | 2
Cc1ccc(NC(=O)CSc2nnc(-c3ccccc3)o2)c(C)c1 | 4
Clc1ccc(OCc2nc(-c3ccc4c(c3)OCO4)no2)cc1 | 4
COc1nc(-c2ccccc2)ccc1-c1noc(-c2ccccc2Cl)n1 | 4
Cc1ccc(OC(C)c2nc(-c3cccnc3)no2)cc1 (centres undefined) | 4

SMILES | survival and reproduction score
Clc1cccc(-c2nc(-c3cccnc3)no2)c1 | 2
CC(=O)c1cccc(NC(=O)CSc2nnc(-c3ccccc3)o2)c1 | 4
Brc1cccc(-c2nc(-c3cccnc3)no2)c1 | 4
c1ccc(-c2nnc(SCc3cccnc3)o2)cc1 | 4
Cc1cc(NC(=O)CSc2nnc(-c3ccc(Cl)cc3Cl)o2)no1 | 4
Cc1cccc(-c2nc(-c3ccc4c(c3)OCO4)no2)c1 | 4
O=C(Nc1ccc(-c2noc(-c3ccc(Cl)cc3)n2)cc1)c1ccco1 | 0 (active)
COc1ccc(-c2noc(-c3cccc(Br)c3)n2)cc1 | 4
COc1cccc(-c2noc(COc3ccc(C)cc3C)n2)c1 | 4
COc1ccc(CC(=O)Nc2ccc(-c3noc(COc4cccc(C)c4C)n3)cc2)cc1 | 4
O=C(CSc1nnc(-c2ccccc2)o1)NC1CC2CCC1C2 (centres undefined) | 4
Cc1ccc(-c2noc(-c3ccccc3C(=O)N3CCC(C)CC3)n2)cc1 | 4
O=C(Nc1ccc(-c2noc(-c3ccccn3)n2)cc1)c1cccc(Cl)c1 | 4
COc1ccc(-c2nnc(SCC(=O)Nc3ccc(C(C)C)cc3)o2)cc1 | 4
CCOc1nc(-c2ccc(C)cc2)ccc1-c1noc(-c2cccnc2)n1 | 4
CC(C)c1ccc(NC(=O)CSc2nnc(-c3ccc(Br)cc3)o2)cc1 | 4
O=C(Nc1ccccc1-c1nc(-c2cccnc2)no1)c1ccc(Cl)cc1 | 4
Cc1cc(C)c(NC(=O)CSc2nnc(-c3ccc(Br)cc3)o2)c(C)c1 | 4
O=C(CSc1nnc(-c2ccc(Cl)cc2Cl)o1)c1ccc2c(c1)OCCO2 | 4
